ROC1-CUL1 inh: inhibitors of human ROC1-CUL1 ubiquitin ligase activity; in vitro K48 di-Ub FRET, acceptor:donor ratio, 45 min; inhibition, % at 10 µM; 140,000 tested, 0.6% active; AID 1347404, 2020; in the data active = inhibition above about 25%
Target sequence (P62877 whole entry, looked up): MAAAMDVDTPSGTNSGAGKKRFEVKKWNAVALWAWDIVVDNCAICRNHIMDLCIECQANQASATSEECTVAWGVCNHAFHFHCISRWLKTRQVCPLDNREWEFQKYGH
Target sequence (Q13616 whole entry, looked up): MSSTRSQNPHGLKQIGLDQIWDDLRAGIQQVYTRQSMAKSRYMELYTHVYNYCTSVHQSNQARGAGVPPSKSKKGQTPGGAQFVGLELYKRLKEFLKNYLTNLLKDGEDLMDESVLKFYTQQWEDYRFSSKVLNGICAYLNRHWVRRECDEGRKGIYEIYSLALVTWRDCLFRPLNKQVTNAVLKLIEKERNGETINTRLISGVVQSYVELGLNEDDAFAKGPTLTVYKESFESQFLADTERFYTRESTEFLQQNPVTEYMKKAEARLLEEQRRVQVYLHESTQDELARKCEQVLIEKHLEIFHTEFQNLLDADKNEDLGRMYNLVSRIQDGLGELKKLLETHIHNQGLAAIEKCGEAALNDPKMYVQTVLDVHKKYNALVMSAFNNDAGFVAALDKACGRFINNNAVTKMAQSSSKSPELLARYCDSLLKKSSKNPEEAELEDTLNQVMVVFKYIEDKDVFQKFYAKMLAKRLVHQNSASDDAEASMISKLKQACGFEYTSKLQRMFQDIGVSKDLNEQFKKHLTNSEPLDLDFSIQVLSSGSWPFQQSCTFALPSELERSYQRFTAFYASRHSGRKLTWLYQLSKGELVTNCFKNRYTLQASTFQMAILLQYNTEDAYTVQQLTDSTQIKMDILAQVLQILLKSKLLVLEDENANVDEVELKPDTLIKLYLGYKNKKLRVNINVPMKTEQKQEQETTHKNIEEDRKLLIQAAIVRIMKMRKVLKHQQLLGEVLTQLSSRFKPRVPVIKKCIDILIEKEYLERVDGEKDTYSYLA
An asterisk follows results filed as active. The sample as a whole holds a higher share of hits than the screen did.

What do the screens show for `Nc1ccc2ccc3cccnc3c2n1`?
ROC1-CUL1 inh: -8.3

What do the screens show for `N#C/C(=N/Nc1ccc(Cl)cc1Cl)C(=O)c1ccc(Cl)cc1`?
ROC1-CUL1 inh: -7.7

What do the screens show for `Cc1csc2nc(-c3cccc(NC(=O)c4cccc(F)c4)c3)cn12`?
ROC1-CUL1 inh: -3.9

What do the screens show for `CC1=NN(c2ccc(Cl)c(Cl)c2)C(=O)/C1=C/c1ccc(C)cc1`?
ROC1-CUL1 inh: -8.1

What do the screens show for `O=C(/C=C/c1cccs1)c1ccc2c(c1)OCCO2`?
ROC1-CUL1 inh: 1.3

What do the screens show for `CCOc1ccccc1/C=C1\C(=O)NN(c2ccc(C)c(C)c2)C1=O`?
ROC1-CUL1 inh: 46.8*

What do the screens show for `COc1ccc(/C=C2\CCC/C(=C\c3ccc(OC)c(OC)c3)C2=O)cc1OC`?
ROC1-CUL1 inh: -4.0

Results for COC(=O)CCCC(=O)NCc1nc(NCc2cccc(C(F)(F)F)c2)c2ccccc2n1 ?
ROC1-CUL1 inh: -2.1

What do the screens show for `Cn1c(=O)c2[nH]c(N3CCN(C/C=C/c4ccccc4)CC3)nc2n(C)c1=O`?
ROC1-CUL1 inh: -11.3

How did CC(NC(=O)c1ccccc1F)c1ccccc1 (stereo not given) do in these assays?
ROC1-CUL1 inh: -11.9

What do the screens show for `CC(=O)c1ccc2c(c1)C1C=CCC1C(c1cccc(Cl)c1Cl)N2` (stereo not given)?
ROC1-CUL1 inh: 2.2

How did O=[N+]([O-])c1ccc(Sc2ccc(N3CCCCC3)cc2)c([N+](=O)[O-])c1 do in these assays?
ROC1-CUL1 inh: -12.3

What do the screens show for `Cc1cc(C)c(NC(=O)C(C)n2c(=O)cc(C)c3c(C)nn(-c4ccccc4)c32)c(C)c1` (stereo not given)?
ROC1-CUL1 inh: 4.1

How did Cc1nn(C(=O)c2cccc(Cl)c2)c(C)c1S(=O)(=O)N1CCOCC1 do in these assays?
ROC1-CUL1 inh: -3.4

What do the screens show for `O=C1/C(=C/c2ccco2)SC(=S)N1c1ccccc1Br`?
ROC1-CUL1 inh: -4.1

How did O=C(CSc1n[nH]c(-c2ccc(Br)cc2)n1)c1ccc([N+](=O)[O-])cc1 do in these assays?
ROC1-CUL1 inh: -0.1

What do the screens show for `OCc1cc(Cl)c(CO)cc1Cl`?
ROC1-CUL1 inh: -2.9

How did COc1ccc(-c2[nH]nc3c2C(c2ccoc2)C(C#N)C(=N)O3)cc1 (stereo not given) do in these assays?
ROC1-CUL1 inh: -6.5

How did Nc1cc(C(F)(F)F)ccc1Sc1ccccc1C(=O)O do in these assays?
ROC1-CUL1 inh: 6.9

Results for COc1ccc(OC)c(C(=O)O)c1N ?
ROC1-CUL1 inh: 4.9

What do the screens show for `COc1ccccc1C(c1c(C)[nH]n(-c2ccccc2)c1=O)c1c(C)[nH]n(-c2ccccc2)c1=O`?
ROC1-CUL1 inh: 26.8*

Results for CC(C)CCC1(C2CCN(C(=O)Cc3cc(F)cc(F)c3)CC2)NC(=O)N(Cc2ccccn2)C1=O (stereo not given) ?
ROC1-CUL1 inh: -0.7

How did O=[N+]([O-])c1sccc1-c1ccsc1 do in these assays?
ROC1-CUL1 inh: 29.4*

How did CCCCCCCCCCOc1ccc(N=CC=Nc2ccc(OCCCCCCCCCC)cc2)cc1 do in these assays?
ROC1-CUL1 inh: 2.2

Results for Cc1c(C(=O)O)cccc1-c1ccc(/C=C2\SC(=O)N(CC(=O)Nc3ccc4c(c3)OCO4)C2=O)o1 ?
ROC1-CUL1 inh: 25.8*

Results for CCC1CCc2c(sc(NC(=O)c3cccc(Br)c3)c2C(N)=O)C1 (stereo not given) ?
ROC1-CUL1 inh: 3.9

How did COc1cc(Cl)cc(CC2=NC(=O)N(c3cccc(Cl)c3)C2=O)c1O do in these assays?
ROC1-CUL1 inh: -6.2

Results for COc1cc(C=C2C(=O)NC(=O)NC2=O)cc(I)c1OC ?
ROC1-CUL1 inh: -0.1

How did COc1ccc(OC)c(-c2cc(Cl)c3c(c2)CC(CNC(=O)CCc2cccnc2)O3)c1 (stereo not given) do in these assays?
ROC1-CUL1 inh: -2.0

Results for CCOc1cc(/C=C2\C(=O)NN(c3ccccc3)C2=O)cc(Cl)c1OCc1cccc(C)c1 ?
ROC1-CUL1 inh: 37.9*

Results for O=C1C(=Nc2ccc(F)cc2)C(N2CCOCC2)C(=O)c2ccccc21 (stereo not given) ?
ROC1-CUL1 inh: 50.4*

Results for CCn1c(COc2ccc(Cl)cc2)nnc1SCC(=O)N1CCN(c2ccccc2)CC1 ?
ROC1-CUL1 inh: 9.1

Results for O=C(Nc1ccccc1Br)c1cccc(F)c1 ?
ROC1-CUL1 inh: -1.2

What do the screens show for `O=C(NC(=S)Nc1ccc(Cl)c(Cl)c1)c1cccc(Cl)c1`?
ROC1-CUL1 inh: -6.7

What do the screens show for `COCCN1C(=O)CC(CC(=O)N2CCN(c3ccc(Cl)cn3)CC2)(c2ccccc2F)C1=O` (stereo not given)?
ROC1-CUL1 inh: 1.5

Results for Clc1ccccc1-c1nnc2sc(/C=C/c3ccco3)nn12 ?
ROC1-CUL1 inh: 96.4*

Results for COc1ccc(Oc2c(C(F)(F)F)oc3cc(OCc4ccccc4)ccc3c2=O)cc1 ?
ROC1-CUL1 inh: 10.5

How did COc1ccc(S(=O)(=O)N2CCC(C(=O)Nc3cc(C(F)(F)F)ccc3Cl)CC2)cc1 do in these assays?
ROC1-CUL1 inh: -0.1

Results for C=CCOC(=O)C1=C(C)N=C2SCCC(=O)N2C1c1ccc(SC)cc1 (stereo not given) ?
ROC1-CUL1 inh: 7.4

How did COc1ccc(CC(=O)Nc2c(C(=O)N3CCN(c4ccccc4F)CC3)oc3ccccc23)cc1OC do in these assays?
ROC1-CUL1 inh: -6.6

Results for O=C(Nc1ccccc1Oc1ccccc1)C(F)(F)F ?
ROC1-CUL1 inh: 1.9

What do the screens show for `O=C(O)c1ccccc1SCCSc1nc2ccccc2o1`?
ROC1-CUL1 inh: 33.8*

How did CCC(C)c1cc(Cc2cc(C(C)CC)cc(C(=O)O)c2O)c(O)c(C(=O)O)c1 (stereo not given) do in these assays?
ROC1-CUL1 inh: 80.2*

Results for CC(Oc1cc(Cl)ccc1Cl)C(=O)N1CCOCC1 (stereo not given) ?
ROC1-CUL1 inh: 4.2

How did O=C(CCCn1c(=O)c2cccn2c2cccnc21)NCCc1ccc(Cl)cc1 do in these assays?
ROC1-CUL1 inh: 8.3

Results for Cc1ccc(N2C(=O)c3ccccc3C2=O)cc1F ?
ROC1-CUL1 inh: -14.4

What do the screens show for `CC(C)Oc1c(-c2ccco2)c(=O)c1=O`?
ROC1-CUL1 inh: 68.5*

What do the screens show for `CCOC(=O)C1=C(C)N=c2s/c(=C/c3ccc(I)cc3)c(=O)n2C1c1ccc2c(c1)OCO2` (stereo not given)?
ROC1-CUL1 inh: -7.7

What do the screens show for `CCCCN1N=C(C)Cn2c1nc1c2c(=O)n(CC(C)C)c(=O)n1C`?
ROC1-CUL1 inh: -8.5

What do the screens show for `Fc1ccc(-c2cc(-c3ccccc3)nc(-n3cccn3)n2)cc1`?
ROC1-CUL1 inh: -2.3

What do the screens show for `Cc1cccc(OCCCOc2ccc(Br)cc2/C=C2\C(=O)NN(c3ccccc3)C2=O)c1`?
ROC1-CUL1 inh: 57.3*

How did Cc1ccc(CNC(=O)N=C2CN(CC(C)C)C(=O)c3ccccc32)cc1 do in these assays?
ROC1-CUL1 inh: 1.7

What do the screens show for `CC1=NN(c2ccccc2)C(=O)C1C(c1ccc(Cl)cc1)C1C(=O)N(c2ccccc2)N=C1C` (stereo not given)?
ROC1-CUL1 inh: 61.1*

What do the screens show for `COc1ccc(CNC(=O)CSc2ncc3c(n2)-c2cc(Cl)ccc2N(Cc2ccccc2)S3(=O)=O)cc1`?
ROC1-CUL1 inh: 2.5

How did Cc1c(C(=O)Nc2ccccc2)nnn1-c1ccccc1 do in these assays?
ROC1-CUL1 inh: 1.0

What do the screens show for `CCC(=O)Nc1ccccc1-c1nc2ccccc2n(CC(=O)Nc2ccccc2OC)c1=O`?
ROC1-CUL1 inh: -1.9

What do the screens show for `N#C/C(=N\Nc1c(Cl)cc(Cl)cc1Cl)C(=O)c1ccc(Cl)cc1`?
ROC1-CUL1 inh: 82.2*
